In all, about 360,000 compounds went through this assay and about 2,800 (0.78%) were called active. The full list was thinned out, with actives kept by preference. Unmarked numbers belong to inactive results. Rule as the data show it: active = inhibition above about 26%; inactive = the rest.

The experiment has as its system Nicotinate-nucleotide adenylyltransferase NadD (Staphylococcus aureus N315). The experiment in a line: inhibitors of S. aureus NadD, primary screen, biochemical, colorimetric, uHTS (AID 602399). The conditions noted are these: purified NadD enzyme, colorimetric absorbance read-out; at 20 µM; stronger effect = higher value.
What is called inhibition is the drop in the measured response relative to a control, in per cent. On to `CCOC(=O)c1cccc(NC(=O)CCc2nnc3ccc(N4CCOCC4)nn23)c1`, for which the inhibition was -5.9%.
Turning to `CCOC(=O)C1Sc2[nH]c(=O)sc2C(c2ccc(Cl)cc2)C1C(=O)OCC` (stereo not drawn), the inhibition was 13.4%.
For the compound `CC(C)(C)C(=O)Nc1ccc(C(=O)N/N=C/c2ccccc2OC(=O)c2ccc(Cl)cc2Cl)cc1`, the inhibition was 38.5% (active).
Consider `C/C(=N\NC(=O)c1cc(-c2ccc(O)cc2)nc2ccccc12)c1cccnc1`, for which the inhibition was 5.99%.
Take `CCC(c1nnnn1Cc1ccco1)N(Cc1cc2cc(OC)ccc2[nH]c1=O)C1CCCCC1` (stereo not drawn): the inhibition was 31.2% (active).
Under `COC(C[C@@H]1O[C@@H]1C(=O)[C@@H](C)OCc1ccccc1)OC` stands -1.07%; under `Cc1ccc(C(=O)N(CN2CCCC2=O)c2ccc(F)cc2)cc1`, -3.99%; under `Clc1cccc(N=C2NN=C(c3ccc4c(c3)OCCO4)CS2)c1`, 31% (active).
For `Cc1ccc(Cc2nnc(SCC(=O)Nc3ccccc3C)[nH]c2=O)cc1`, the inhibition was 2.18%.
For `Cc1ccc(NC(=O)CCNC(=O)c2ccc([N+](=O)[O-])cc2)cc1S(=O)(=O)N1CCOCC1` the value was 0.847%; for `O=C(CNS(=O)(=O)c1ccc(Br)s1)N1CCN(C(=O)c2ccco2)CC1`, -0.302%.
Under `Cc1ccccc1NC(=O)c1ccc(COc2ccc3c(C)cc(=O)oc3c2)cc1` stands 1.94%; under `COc1cccc(CNCCc2c[nH]c3ccccc23)c1OCc1ccccc1F`, -4.86%.
For `C/C(=N\NC(=O)COc1c(C)cccc1C)c1cccs1` the value was -5.85%.
Take `CC(C)(C)c1cc(P(=O)(c2ccccc2)c2ccccc2)ccc1O`: the inhibition was -3.61%.
Under `CCOCCCNC(=O)Cc1cc(=O)[nH]c(=O)[nH]1` stands 4.88%.
For `COc1ccc(S(=O)(=O)NCc2cccnc2)cc1NC(=O)c1ccc(C)cc1` the value was -1.72%.
In the case of `COc1ccc(Cl)cc1S(=O)(=O)N1CCC(O)(c2ccc(Cl)cc2)CC1`, the inhibition was -4.67%.
Under `CC(C)(C)C(=O)c1cnc(Nc2ccccc2)s1` stands -4.48%.
With `Cc1cccc(C)c1NC(=O)C1(C)c2cccc[n+]2CC(=O)N1Cc1cccs1` (stereo not drawn), the inhibition was 6.36%.
Turning to `CCOC(=O)c1c(NC(=O)NC(C)(C)C)sc2c1CCN(C)C2`, the inhibition is 0.728%.
For `CN(c1ccccn1)c1ncnc2[nH]ncc12` the value was -2.6%.
For `COc1c(F)c(F)c(-c2csc(N)n2)c(F)c1F` the value was -5.11%; for `Cc1ccc(S(=O)(=O)NCC(=O)N(CC(=O)NC(C)(C)C)Cc2cccs2)cc1`, -3.65%.
Under `Oc1ccc(C2Nc3cccc4cccc(c34)N2)cc1` stands 57.7% (active); under `Cc1noc(C)c1NC(=O)Nc1cccc2c1O[C@H](CN(C)C(=O)Nc1ccccc1)[C@@H](C)CN([C@H](C)CO)C2=O`, -4.23%.
For the compound `C/C(=N\NC(=O)CNc1cccc2ccccc12)c1ccc(Br)s1`, the inhibition was 64.5% (active).
For the compound `CC(C)CN1CCNC(=O)C1CC(=O)N(C)CC1CCOCC1` (stereo not drawn), the inhibition was -2.31%.
As to `O=C1CC(c2cccc(Cl)c2)CC(O)=C1C=Nc1ccccc1` (stereo not drawn), the inhibition is -3.63%.
Under `CS(=O)(=O)c1ccc2c(c1)SC1=NC(=O)/C(=C/c3ccco3)C(=N)N12` stands 35% (active); under `Cc1cccc(-c2oc3ccc(-c4ccc5c(c4)OCO5)cc3c2C#Cc2cncn2C)c1`, 26.9%; under `Cc1cccn2c(CN(C)C3CCCc4ccccc43)c(C(=O)N3CCOCC3)nc12` (stereo not drawn), -3.79%.
As to `Cc1cc(O)c(Sc2ccccc2)c(=O)o1`, the inhibition is -2.78%.
For `COc1ccc(C(=O)OCC(=O)c2ccc(C)c(S(=O)(=O)N3CCOCC3)c2)cc1OC` the value was -14%; for `Cc1c(OC(C)C(=O)NCC2CCC(C(=O)O)CC2)ccc2c1oc(=O)c1ccccc12` (stereo not drawn), 4.05%; for `CCn1cc(C(=O)NC2CCCCCC2)c(=O)c2cc(S(=O)(=O)N3CCCCC3)ccc21`, -1.8%.
Under `COc1ccc([N+](=O)[O-])cc1NC(=O)c1ccc(N(Cc2ccccc2C)S(C)(=O)=O)cc1` stands 11%.
For `O=C1/C(=C\c2ccc([N+](=O)[O-])cc2)CS(=O)(=O)C/C1=C/c1ccc([N+](=O)[O-])cc1` the value was 35.3% (active).
As to `O=C1Nc2cc(C(=O)N3CCN(c4ccc(F)cc4)CC3)ccc2NC1CSCc1cccc(F)c1` (stereo not drawn), the inhibition is 36.8% (active).
Consider `COc1ccc(-c2ccc3[nH]c4c(c3c2)CCN2C[C@H]3[C@H](C)ON(C)[C@H]3C[C@@H]42)cc1`, for which the inhibition was -7.97%.
Under `COC(=O)c1c(NC(=O)COc2ccc(Cl)cc2Cl)sc2c1CC(C)(C)NC2(C)C` stands -5.59%; under `O=C(CSc1ccccc1)Nc1cc(Cl)ccc1Oc1ccccc1`, 6.26%.
For `C#CCOCCOCCOCCNc1nc(N2CCOCC2)nc(N2CCN(C(=O)[C@H](Cc3ccc(O)cc3)n3cc(CCO)nn3)CC2)n1` the value was -4.41%; for `COc1ccc2c3c1O[C@H]1C[C@@H](O)C=C[C@@]31CCN(C)C2`, -4.23%; for `CCOc1ccc(NC(=O)c2ccc(NC(=O)COC(=O)c3ccc(NC(=O)CC#N)cc3)cc2)cc1`, 39.8% (active).
For `CC1(Oc2cccc(F)c2)CCN(Cc2ccccc2OC(F)F)C1` (stereo not drawn) the value was -4.85%; for `O=C(COC(=O)c1ccc(Cl)nc1)NCc1ccc2c(c1)OCO2`, 0.8%; for `O=C(CSc1nc(C2CC2)nc2ccccc12)Nc1cccc(O)c1`, 4.64%.
For the compound `Cc1cccc(NC(=O)CSC(N)=O)c1C`, the inhibition was -2.73%.
For `Cc1cc2nc(-c3ccco3)c(Cc3cccc(F)c3)n2c(C)c1Br`, the inhibition is 50.5% (active).
Consider `O=C(COC(=O)c1cccnc1Cl)Nc1ccc(S(=O)(=O)N2CCOCC2)cc1`, for which the inhibition was -4.21%.
For the compound `COc1ccc(C(=O)/C=C/c2ccc(-c3ccccc3)cc2)cc1CSCC(=O)O`, the inhibition is 42.8% (active).
Under `CCOc1ccccc1Nc1nnc(SCc2ccc(C(=O)OC)o2)s1` stands -2.72%.

These data come from PubChem BioAssay AID602399 (Sanford-Burnham Center for Chemical Genomics, 2012).
